Inconclusive results are not listed. Entries that show only a call come without a potency. Active and inactive are the calls of the source. The call rests on the fitted dose curve; in most records, active means well fitted curve in the direction sought with a large enough effect; inconclusive means small, poorly fitted or top-dose-only effect, or another doubt; inactive means no such curve, though single readings can be large; an effect the other way counts as inactive or inconclusive.
How the values were obtained:
[1] = target: Aldehyde dehydrogenase, mitochondrial (Homo sapiens) (UniProt P05091); assay: qHTS for Inhibitors of the Aldehyde Dehydrogenase Family (ALDH2) Primary screen (AID 2061308); further: nearly all actives have a fitted effect of over 55% in size
[2] = target: Retinaldehyde dehydrogenase 3 (Homo sapiens) (UniProt P47895); assay: qHTS for Inhibitors of the Aldehyde Dehydrogenase Family (ALDH1A3) Primary screen (AID 2061315)

| Structure (SMILES) | Potency [1] | Potency [2] |
| --- | --- | --- |
| O=C1CCCC2=C1C(c1[nH]ncc1Cl)N=C(Nc1nc3c(Br)cccc3o1)N2 (stereo not given) | inactive | inactive |
| Cc1ccc(NC(=O)CN2C(=O)N/C(=C\c3cccn3-c3ccc(C(=O)NOCc4ccccc4)cc3)C2=O)cc1 | inactive | inactive |
| Cc1ccc(OCCn2c(CCNC(=O)c3ccccn3)nc3ccccc32)cc1 | inactive | inactive |
| Cc1csc(CNc2ncnc3ccc(-c4ccccc4Cl)cc23)c1 | inactive | inactive |
| Nc1ccccc1OCCn1c(CCNC(=O)C2CCCCC2)nc2ccccc21 | inactive | inactive |
| CC(C)(C)c1ccc(Nc2nc(C#N)nc(NC3CCCC3)n2)cc1 | inactive | inactive |
| O=C(NCc1ccccc1)Nc1nnc(-c2ccncc2)s1 | inactive | inactive |
| Cc1cc2c(s1)c1cnn(Cc3ccccc3)c(=O)c1n2C | inactive | inactive |
| Cn1c2cc(B(O)O)sc2c2cnn(Cc3ccc(F)cc3F)c(=O)c21 | inactive | inactive |
| COC(=O)c1c(NC(=O)COC(=O)c2ccc(Cl)cc2[N+](=O)[O-])sc2c1CCCCC2 | inactive | inactive |
| O=S(=O)(c1ccc2c(c1)OCCO2)N1CCN(S(=O)(=O)c2ccccn2)CC1 | inactive | inactive |
| O=C(Nc1ncc([S+](=O)([O-])N2CCOCC2)s1)c1cccc(Br)c1 | inactive | inactive |
| COc1ccccc1NC(=O)C(OC(=O)CNC(=O)c1ccccc1)c1ccccc1 (stereo not given) | inactive | inactive |
| CN(C)CCCCC(=O)Nc1ccc(NC(=S)NC(=O)c2ccc(C(C)(C)C)cc2)cc1 | inactive | inactive |
| CCCCc1ccc(C(=O)Nc2ccc(S(=O)(=O)Nc3nccs3)cc2)cc1 | inactive | inactive |
| COc1cccc(C2c3c(ncn(-c4ccccc4Br)c3=N)Oc3ccc4ccccc4c32)c1 (stereo not given) | inactive | inactive |
| N#CN1CCC(NC(=O)c2ccc(C(F)(F)F)cc2)CC1 | inactive | inactive |
| COc1ccc(C2Nc3ccccc3C(=O)N2Cc2cccc(OC)c2OC)cc1COc1c(C)cc(NC(C)=O)cc1C (stereo not given) | inactive | inactive |
| Cc1ccc(-c2cc(C(=O)Nc3ccc(S(C)(=O)=O)cc3)c3ccccc3n2)cc1C | inactive | inactive |
| COc1cc2c(s1)c1cnn(Cc3ccccc3F)c(=O)c1n2C | inactive | inactive |
| Cc1nnc(-c2cnn(C)c2N)o1 | inactive | inactive |
| Cc1nc(CN(C)c2ncnc3ccc(-c4ccc5c(c4)OCO5)cc23)cs1 | inactive | inactive |

| Structure (SMILES) | Potency [1] | Potency [2] |
| --- | --- | --- |
| O=C(OC/C=C/CSc1nnc(-c2cccc3ccccc23)o1)c1ccc(F)cc1 | inactive | inactive |
| COCCN(CCOC)c1nc(C)nc2c1nc(-c1ccccc1)n2CCN1CCCC1 | inactive | inactive |
| O=C(CNC(=O)c1ccccc1)OC(CCc1ccccc1)C(=O)Nc1cc(C(F)(F)F)ccc1Cl (stereo not given) | inactive | inactive |
| N#Cc1c(-c2ccccc2C(F)(F)F)nc2ccccc2c1NCc1ccc(-c2cccnc2)cc1 | inactive | inactive |
| O=S(=O)(NCCCCCNS(=O)(=O)c1c(F)cccc1F)c1ccc2c(c1)OCCO2 | inactive | inactive |
| Cc1ccc(C(C)c2ccc(=O)n(CC(=O)NCCc3ccccc3)n2)cc1 (stereo not given) | inactive | inactive |
| Cc1ccc(OCCn2c(CCNC(=O)C3CCC3)nc3ccccc32)cc1 | inactive | inactive |
| CCN(CC)CCCC(C)n1c(-c2ccccc2)nc2c(N3CCOCC3)nc(C)nc21 (stereo not given) | inactive | inactive |
| CC(Cc1ccccc1)C(=O)Nc1ccc(Cl)cc1C(=O)O (stereo not given) | inactive | inactive |
| CC(=O)Nc1cccc(S(=O)(=O)N2CCN(S(=O)(=O)c3ccc4c(c3)OCCO4)CC2)c1 | inactive | inactive |
| CC(C)n1cc(-c2ccc(Oc3ccccc3)cc2)c2c(N)ncnc21 | inactive | inactive |
| Cn1ncc(Cl)c1C1N=C(Nc2nc3ccccc3o2)NC2=C1C(=O)CCC2 (stereo not given) | inactive | inactive |
| O=Cc1ccc(N2CCN(S(=O)(=O)c3ccc4c(c3)CC(=O)N4)CC2)cc1 | inactive | inactive |
| Cc1ccc(C)c(OCCn2c(CCNC(=O)C3CCCCC3)nc3ccccc32)c1 | inactive | inactive |
| COc1ccc(Br)cc1S(=O)(=O)N1CCN(S(=O)(=O)c2ccc3c(c2)OCCO3)CC1 | inactive | inactive |
| O=[S+]([O-])(Nc1ccccc1)c1ccc(NCc2cccc(C(F)(F)F)c2F)cc1 | inactive | inactive |
| C=C1C(O)C(O)C2(CC3C(C)=CCC4C(C)(CO)CCCC34C)OC2C1O (stereo not given) | inactive | inactive |
| Cc1nc(N2CCOCC2)c2nc(-c3ccccc3)n(CCN3CCOCC3)c2n1 | inactive | inactive |
| Cc1ccc(S(=O)(=O)Nc2cccc(C(=O)Nc3nc(-c4ccccc4)cs3)c2Cl)cc1 | inactive | inactive |
| CC(=O)Nc1ccccc1NC(=O)c1cnn2c(C)cc(C)nc12 | inactive | inactive |
| Cc1ccc(NS(=O)(=O)c2cc3c(cc2C)OCC(=O)N3)cc1C | inactive | inactive |
| CCCCNc1nc(C)nc2c1nc(-c1ccccc1)n2C(C)CCCN(CC)CC (stereo not given) | inactive | inactive |

| Structure (SMILES) | Potency [1] | Potency [2] |
| --- | --- | --- |
| N#Cc1cccc(S(=O)(=O)Nc2cnccc2C(=O)Nc2nc(-c3ccccc3)cs2)c1 | inactive | inactive |
| Cc1cc(NC(=O)Nc2nnc(-c3cccnc3)s2)ccc1Cl | inactive | inactive |
| CC1=C(C(=O)c2ccccc2)C(c2ccccc2Cl)N=C(Nc2nc3ccccc3o2)N1 (stereo not given) | inactive | inactive |
| O=C(CNC(=O)c1ccccc1Cl)OC(C(=O)Nc1cc(C(F)(F)F)ccc1Cl)c1ccccc1 (stereo not given) | inactive | inactive |
| Cc1cc2c(s1)c1cnn(Cc3ccc(Cl)c(F)c3)c(=O)c1n2C | inactive | inactive |
| CCN(CCc1cn(C)cn1)c1ncnc2ccc(-c3ccc4c(c3)OCO4)cc12 | inactive | inactive |
| CC(=O)NC(c1cc(Cl)c2cccnc2c1O)C1CC1 (stereo not given) | inactive | inactive |
| COc1ccc(NC(=O)c2cnn3c(C)cc(C)nc23)cc1Cl | inactive | inactive |
| Cc1ccc(CNc2ncnc3ccc(-c4ccc(C(=O)N(C)C)o4)cc23)o1 | inactive | inactive |
| COc1ccc(C2Nc3ccccc3C(=O)N2Cc2cccs2)cc1COc1c(C)cccc1C (stereo not given) | inactive | inactive |
| Cc1ccc(/C=C/C(=O)Nc2cccc([S+](=O)([O-])Nc3ccccc3F)c2)cc1 | inactive | inactive |
| COC(=O)c1c(-c2ccccc2)no[n+]1[O-] | inactive | inactive |
| CCC(C)C(=O)Oc1cc(C)ccc1C1(COC(=O)C(C)C)CO1 (stereo not given) | inactive | inactive |
| Cc1cc2c(s1)c1cnn(Cc3cccc([N+](=O)[O-])c3)c(=O)c1n2C | inactive | inactive |
| COc1ccc(NC(=O)c2[nH]c(C)c(C(C)=O)c2C)cc1[S+](=O)([O-])Nc1ccccc1C#N | inactive | inactive |
| CC(C)(C)c1ccc(C(=O)NCC(=O)OC(C(=O)Nc2cc(C(F)(F)F)ccc2Cl)c2ccccc2)cc1 (stereo not given) | inactive | inactive |
| COCOC1CCC(C(=O)Nc2ccc([S+](=O)([O-])Nc3nccs3)cc2)CC1 (stereo not given) | inactive | inactive |
| CCC(CC)C(=O)OC12C(OC(=O)C(C)C)C(C)C3(O)C(C=C(CO)CC4(O)C(=O)C(C)=CC43)C1C2(C)C (stereo not given) | inactive | inactive |
| COc1cc(OC)c(C(CC(=O)N2CC(C)CC(C)C2)c2ccc3c(c2)OCO3)c(OCC#N)c1 (stereo not given) | inactive | inactive |
| O=C(OCC#CCSc1nnc(-c2cccc3ccccc23)o1)c1ccccc1F | inactive | inactive |
| CC/C(=C(\c1ccc(O)cc1)c1ccc(OCCNC)cc1)c1ccccc1 | inactive | inactive |
| O=S(=O)(c1c(F)cccc1F)C1CCN(S(=O)(=O)c2ccc3c(c2)OCCO3)CC1 | inactive | inactive |

| Structure (SMILES) | Potency [1] | Potency [2] |
| --- | --- | --- |
| Cc1cnc(-c2ccccc2C(C)C)nc1NCc1ccc(C2CCCNC2)cc1 (stereo not given) | inactive | inactive |
| CCOc1ccc(CCNC(=O)c2cc3sccc3n2Cc2cccc(C)c2)cc1OCC | inactive | inactive |
| O=C(OCC#CCSc1nnc(-c2ccc3ccccc3c2)o1)c1ccc(F)cc1 | inactive | inactive |
| COC(=O)C12C(=O)C(C)=C(O)C1(C)C(C)=CC1C3(CO)CCC(O)C(C)(C)C3CCC12C (stereo not given) | inactive | inactive |
| Cc1ccc(OCCn2c(CCNC(=O)c3cc(N)ccc3N)nc3ccccc32)cc1 | inactive | inactive |
| Cc1cc(-c2nnc3n2CCCCC3)c(C)n1-c1ccccc1 | inactive | inactive |
| CCN(CC)CCCCn1c(-c2ccccc2)nc2c(NCc3ccccc3)nc(C)nc21 | inactive | inactive |
| Cc1nc(N2CCOCC2)c2nc(-c3ccccc3)n(CCCN3CCOCC3)c2n1 | inactive | inactive |
| O=C(Cn1nc(C2CC2)ccc1=O)NCCc1ccccc1 | inactive | inactive |
| Cc1cc(NS(=O)(=O)c2ccc(NC(=O)Cc3ccc(Cl)c(Cl)c3)cc2)on1 | inactive | inactive |
| N#Cc1cccc(-c2noc(-c3ccccc3F)n2)c1 | inactive | inactive |
| Cc1ccc(-c2ccc(=O)n(CC(=O)NCCCN(C)C)n2)cc1 | inactive | inactive |
| Cc1cnc(-c2ccccc2C(C)C)nc1NCc1cccs1 | inactive | inactive |
| O=C(OCc1ccccc1)N1CCN(C(=O)[C@H](Cc2ccc(O[S+](=O)([O-])c3cccc4cnccc34)cc2)N[S+](=O)([O-])c2cccc3cnccc23)CC1 | inactive | inactive |
| CCOc1ccc(CCNC(=O)c2cc3sccc3n2CCc2ccccc2)cc1OCC | inactive | inactive |
| COc1ccc(Nc2nn3c(=O)c4ccccc4nc3s2)cc1 | inactive | inactive |
| O=S(=O)(c1ccccc1)N1CCN(c2nccc(-c3cccs3)n2)CC1 | inactive | inactive |
| COc1cc(OC)cc(-c2csc(N3CCC(C(N)=O)CC3)n2)c1 | inactive | inactive |
| CN(C)c1cccc(-c2cc(N3CCC(C(N)=O)CC3)ncn2)c1 | inactive | inactive |
